Experimental data: ChEMBL document CHEMBL4513216, “Probing the Open Global Health Chemical Diversity Library for Multistage-Active Starting Points for Next-Generation Antimalarials” (ACS Infect Dis, 2020)
Among all 69,000 compounds or so, about 8,600 (12%) showed an effect of 50% or more. Shown is part of a subset that was picked to be rich in strong results.

Each molecule was assayed on Plasmodium berghei (assay: Screen against P. berghei liver stage (PbLuc), transformed with Luciferase, at 10uM). Conditions: tested at 10 uM.
Type: functional, HepG2

Compound	INHIBITION [%]
COCC(=O)N1CCN(S(=O)(=O)c2ccccc2)[C@@H](C(=O)OC)C1	-33
O=C(CCOc1ccccc1F)N1CCCC1Cn1cccn1 (configuration not stated)	29.2
COCC(=O)N1CCC(c2n[nH]c3nccnc23)CC1	-22.6
Cc1nc(C)n(CC2CCCCN2CC(=O)NC(C2CC2)C2CC2)n1 (configuration not stated)	-24.2
CCOc1ccnc(N2CCN(C(=O)c3cccc(C#N)c3)CC2)n1	-13.7
CN(C)c1cc(C(=O)N2CCCC2)ccn1	-4.567
CCn1ccnc1CN(C)C1CCCN(Cc2ccccc2F)C1 (configuration not stated)	-11.3
Cc1ccn2ncc(C(=O)N3CCCC(n4nc(C)nc4C)C3)c2n1 (configuration not stated)	11.5
Cc1nc(N2CCOCC2)nc2c1CCN(C(=O)N1CCCC1)CC2	39.5
Cc1cccc(NCc2nn(C)c(=O)[nH]2)c1	59.8
Cc1cnc2c(c1NCc1ccccn1)c(=O)n(C)c(=O)n2C	8.31
CCS(=O)(=O)N1CCN(C(=O)c2cnc3[nH]nc(C)c3c2)CC1	-35.2
Cc1ccsc1CNCC1CCCN1c1cccnn1 (configuration not stated)	-36.25
Cc1cc(C)n(CC2CCCCN2C(=O)c2ccc(C(N)=O)cc2)n1 (configuration not stated)	-10.6
CCc1nc(CC(=O)N2CCCC2Cn2cccn2)cs1 (configuration not stated)	2.61
Cc1cc(NC(=O)N2CCN(C)CC2C)n(Cc2ccccc2)n1 (configuration not stated)	43.4
N#Cc1ccc(NCCNc2ccc(C(F)(F)F)cn2)nc1	78.4
CSCC(CCO)Nc1cccc(C(F)(F)F)n1 (configuration not stated)	22.8
Clc1cccc2c1CCN(Cc1nc(CC3CC3)no1)C2	50.5
Cc1cc(S(=O)(=O)N2CC[C@@H](O)C2)c(Cl)cc1F	-46.4
Cc1nc(C2CCCN(C(=O)COCCc3ccccc3)C2)no1 (configuration not stated)	11.2
Cc1cc(NC(=O)CN2CCCC2c2noc(C(C)C)n2)on1 (configuration not stated)	-7.31

Compound	INHIBITION [%]
O=C(O)C1CCCN1c1nc(-c2ccc(Cl)c(Cl)c2)cc(C(F)(F)F)n1 (configuration not stated)	80.5
O=C(NCC1CCCO1)c1nc2c(s1)CCCN2c1ncccn1 (configuration not stated)	-4.32
Cn1cc(NC(=O)c2cccc(Cl)c2)c(=O)n(C)c1=O	56.1
COCCN1C(=O)c2ccc(C(=O)NCCc3c[nH]cn3)cc2C1=O	68.4
CSc1nccc(N2CCC(NCCN3CCOCC3)CC2)n1	53.6
CC(C)n1cc(CN2CCCN(C(=O)c3ccc[nH]3)CC2)cn1	52.1
CN1C[C@H](O)[C@]2(CCN(C(=O)COc3ccccc3)C2)S1(=O)=O	9.36
CN(C)CCN1CCN(Cc2cccc(C#N)c2)Cc2cccnc21	-4.32
Cn1ccc(C(=O)N2C[C@@H]3CCN(c4cnccn4)C[C@@H]3C2)n1	24
CC(C)N(Cc1ccccn1)S(=O)(=O)N1CCCC1c1ccco1 (configuration not stated)	7.515
COc1ccc(CN(C)[C@@H]2CN(C(=O)c3cccs3)C[C@H]2O)cc1	24.5
c1ncn(CC2CN(Cc3csc(C4CCCC4)n3)CCO2)n1 (configuration not stated)	58.3
CN1CCOC(CNCCOc2cccc(C#N)c2)C1 (configuration not stated)	66.7
CCNc1ncc(C(=O)N(C)CCc2nc3cc(Cl)ccc3[nH]2)cn1	41.5
Cc1occc1C(=O)N1C[C@@H]2CCCO[C@@H]2[C@H](N(C)Cc2ccco2)C1	43.9
Cn1ccc(C(=O)N2CCCC(Cc3cccc4cccnc34)C2)n1 (configuration not stated)	-0.371
O=c1cc(C2CCNCC2)nc(CCCc2ccccc2)[nH]1	22.7
COc1cccc(Cn2cccc(C#N)c2=O)c1	41.4
O=C(Cc1ccsc1)N1C[C@H]2CCC[C@@]2(COCc2ccccn2)C1	63.8
O=C(c1ccc2c(c1)[nH]c(=O)n2C1CCCC1)N1CCSCC1	-6.72
Cc1ccc(C(=O)N(C)Cc2cc(Br)cs2)c(=O)[nH]1	15
O=C(CCc1ccccc1)NCC1CCN(Cc2ccccc2)CC1	54.2

Compound	INHIBITION [%]
COc1ccccc1[C@@H]1CN(Cc2ccncc2)C[C@H]1C(=O)O	-21.8
Cc1noc(C)c1CN1CCC(N(C)Cc2noc(C(C)C)n2)C1 (configuration not stated)	29.8
Cc1nn(CC(C)C)c(N(C)C)c1CNCCCNS(C)(=O)=O	42.1
Cc1ccc(CN(CCCN2CCOCC2)Cc2[nH]cnc2C)o1	-18.9
CS(=O)(=O)CCSCc1ccc(Br)c(F)c1	50.7
CC(C)Cc1cc(C(=O)NCCc2ccc(S(C)(=O)=O)cc2)[nH]n1	8.69
FC1(F)CCN(Cc2cccnc2)CC12CCN(c1ccccn1)C2 (configuration not stated)	68.2
Cc1cc(C)n(-c2ccccc2NC(=O)NCCS(=O)(=O)CC(C)C)n1	32.5
COc1ccc(COCC(=O)NC2CCc3nc(C)cn3C2)cc1 (configuration not stated)	21.7
O=C(O)Cc1cccc(-n2ccnc2-c2ccc(F)c(Cl)c2)c1	-10.5
O=C(C[C@@H]1COC[C@H]2CN(C3CCCC3)C[C@@H]12)N1CCCCO1	57.1
CCOC(=O)CCNC(=O)N1CCCC(CNC(=O)c2ccco2)C1 (configuration not stated)	15.7
COCCNC(=O)C(C)n1nc(-c2ccco2)cc(N)c1=O (configuration not stated)	42.6
CCNC(=O)c1cc(OC)c2cc(F)cc(C)c2n1	-8.41
c1ccc(Cc2nnc(CN3CCOC(Cn4cccn4)C3)o2)cc1 (configuration not stated)	19.4
O=c1[nH]ncn1-c1cccc(C(F)(F)F)c1	42.1
CCN(Cc1ccc2c(c1)OCO2)C(=O)Cn1cccnc1=O	37.9
Cc1csc(NC(=O)NCCCN2CCC(C(N)=O)CC2)n1	-21.1
O=C(CN1CCCC1Cn1cccn1)NCCOc1cccc(F)c1 (configuration not stated)	48.4
Cc1ncc2c(n1)CN(c1ncnc3[nH]ccc13)CC2	17.8
Cc1csc(C2(NC(=O)NCCN3CCOCC3)CCCC2)n1	64.5
COCCN1C(=O)C[C@H]2[C@H]1CCN2C(=O)c1ccc[nH]1	26.3

Compound	INHIBITION [%]
CCc1nnc(CN2CCN(C(C)=O)CC2)o1	9.65
CN(CC(=O)NCC(F)(F)F)C(=O)c1ccc(C(=O)OC(C)(C)C)cc1	63.7
CC(Nc1cnn(C)c(=O)c1Cl)c1ccc(F)c(F)c1 (configuration not stated)	68.9
CC(C)(C)c1ncc(C(=O)NCc2cccc(C(=O)N3CCCC3)c2)s1	-12.9
CNC(=O)N1CC[C@H]2N(C)CC[C@@]2(C(=O)N2CCOCC2)CC1	-18.4
CCN1CCn2c(C)cnc2C12CCN(C(=O)COC)CC2	-6.05
CCc1nc(CCNc2ccc(S(N)(=O)=O)cc2C#N)cs1	42.4
Cc1cnc(N)c(C(=O)C2CCN(C(=O)C3CCC3)CC2)c1	13.5
CCCS(=O)(=O)N1C[C@@H]2CN(Cc3cnn(C)c3)CCO[C@@H]2C1	65.6
O=c1[nH]c(-c2ccccn2)nc2c1CCN(S(=O)(=O)N1CCCC1)C2	7.92
Cc1ccc(C2COCCN2C(=O)c2ccc(F)c(F)c2)o1 (configuration not stated)	44.9
CNC(=O)C1CCC2(CCN(c3nncs3)CC2)CO1 (configuration not stated)	61.9
CC(C)(O)CN1CCC(=O)N(Cc2ccco2)Cc2cc(F)ccc21	-17.1
O=C(CCn1cncn1)N1CCC2(CC1)[C@H](O)C[C@@H]2OCCO	12.7
CC(=O)c1cccc(-n2nc(C(C)=O)c(C(C)=O)c2C)c1	0.325
Cc1cc(C(=O)N2CCc3nnc(N)cc3C2)c(C)n1C1CC1	-15.8
CC(C)c1nc(S(=O)(=O)N(C)c2cc(F)ccc2F)c[nH]1	23.3
CC(C)(C)c1cc(NC(=O)CN2CCCC2Cn2cncn2)on1 (configuration not stated)	9.41
CC(=O)N1CCN(CC=C(C)C)CC1	19.1
Cc1nccnc1C1CCN(C2CCCC2O)CC1 (configuration not stated)	-59.6
Cc1nccc(-c2cccc(NCC(=O)N3CCOC(C)C3)c2)n1 (configuration not stated)	15.5
CCN(CC)CCNC(=O)c1ccc(Cl)c(NS(C)(=O)=O)c1	18.6

Compound	INHIBITION [%]
O=C1CCOC[C@]2(CN(Cc3ccccc3)C[C@H]2c2ccccc2)N1	37.1
CC(C)CCC1=NC2(CCN(C(=O)N3CCN(C)CC3)CC2)C(=O)N1	-23.5
CCNC(=O)[C@@H]1C[C@@H](N)CN1C(=O)Cc1cc(C)ccc1C	11.2
CC(=O)N1CC[C@@H]2CN(C(=O)c3ccco3)CCO[C@@H]2C1	48.3
Cc1cc(CN2CCN(CC(O)c3ccccc3)CC2)no1 (configuration not stated)	36.4
COc1ccccc1C(=O)Nc1c(F)c(C(=O)NC2CCCC2)nn1C	4.48
CCn1nc(C)cc1C(=O)NCc1cc(N(C)C)nc2ccccc12	54.4
Cc1cnc2n1CCN(C)C21CCN(CC2CC2)CC1	12.1
CS(=O)(=O)Cc1noc(CN2CCc3c(Cl)cccc3C2)n1	82.5
CC(CNC(=O)c1ccc(C#N)cc1)N1CCc2ccccc21 (configuration not stated)	83.2
CC(=O)NCc1ccc(C(=O)Nc2ccc3c(c2)C(=O)NC3)cc1	-20
Cc1nc(C2CCNCC2)cc(N2CCOc3ccccc3C2)n1	-55.1
Cc1cccc(-n2nnnc2C(C)(C)Nc2ccccc2C)c1	39.1
CNC(=O)c1ccc(C2CCCN(C(=O)c3c(C)noc3C)C2)nc1 (configuration not stated)	17.1
CC(C)CN1CCC(NC(=O)c2ccc(F)cc2Cl)CC1	-23.4
CC(Cn1cccn1)NC(=O)N1CCN(Cc2ccncc2)CC1 (configuration not stated)	-4.94
COC(=O)c1ccc(N2CCN(C(=O)c3cc(C)no3)C(C)C2)cc1 (configuration not stated)	-11.4
Cn1cc(C(=O)OCC(N)=O)c(-c2ccc(F)cc2F)n1	58.6
Cc1cnn(CC2CCCCN2Cc2cnc(C)s2)c1 (configuration not stated)	-7.05
